As usually defined, the inhibition is the relative decrease from the control value, in per cent.

Results on 59 compounds are retold here after PubChem BioAssay AID1845 (The Scripps Research Institute Molecular Screening Center, 2009).

Out of some 290,000 compounds screened, about 490 (0.17%) were called active. What follows is part of a selection rich in actives, with near analogues and random picks from the rest. Values without a mark were called inactive. Cut-off read from the data, not from the text of the source: active = inhibition above about 37%; inactive = the rest.

The assay can be described thus: DNA intercalator displacement agents – biochemical, FID fluorescence, artefact control for HCV NS3 helicase inhibitor project, primary screen (AID 1845).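 Note: 0% = vehicle and 100% = reference compound; higher means more ethidium bromide displaced from hairpin DNA.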 To be noted: DNA fluorescent intercalator displacement, at 7.9 µM, stronger effect = higher value.
Take `CC[n+]1cc(C)ccc1/C=C/c1ccc(N(C)C)cc1`: the inhibition was -33.2%.

For `O=C(O)CC(c1ccccc1F)N1Cc2ccccc2C1=O` (centres undefined), the inhibition was -5.32%.

Regarding `CCN(CC)S(=O)(=O)c1ccc(N2CCOCC2)c(NC(=O)C2CSC3(C)CCC(=O)N23)c1` (centres undefined), the inhibition is -32.7%.

For the compound `O=C(/C=C/c1ccc([N+](=O)[O-])o1)NNC(=O)c1ccc(F)cc1`, the inhibition was -4.43%.

On to `COc1ccc(C(=O)N2CCCCC2C(=O)Nc2ccc(-n3nc(C)cc3C)cc2)o1` (centres undefined), for which the inhibition is -43.5%.

Turning to `C#CCOCCOCCOCCNc1nc(N2CCN(C(=O)[C@H](CCCCN)n3cc([C@@H](N)C(C)CC)nn3)CC2)nc(N2CCN(C(=O)[C@H](Cc3ccc(O)cc3)n3cc([C@@H](N)C(C)CC)nn3)CC2)n1` (some centres undefined), the inhibition is 55.6% (active).

In the case of `COc1ccc(CCNC(=O)C(=O)NCC2OCCN2S(=O)(=O)c2ccc(F)cc2)cc1OC` (centres undefined), the inhibition is -32.4%.

In the case of `O=C(NCCN1CCN(C(=O)c2cccc([N+](=O)[O-])c2)CC1)C(=O)NCc1ccc(Cl)cc1`, the inhibition is -23.5%.

For the compound `CS(=O)(=O)N(CC(=O)N/N=C/c1ccccn1)c1ccc(Oc2ccccc2)cc1`, the inhibition was -33.5%.

For the compound `CC(C)(C)OC(=O)CNC(=O)c1[nH]cnc1C(=O)N[C@@H](Cc1ccccc1)C(=O)OCc1ccccc1`, the inhibition is -34.4%.

As for `COc1ccc(CSc2nnnn2-c2ccc(O)cc2)cc1F`, the inhibition was -6.37%.

`COCCCN1C(=O)C(=O)/C(=C(/O)c2ccc(S(=O)(=O)N3CCOCC3)cc2)C1c1ccc(F)cc1` (centres undefined): the inhibition is -50.7%.

As to `CC(C)c1cc(C(=O)N/N=C/C(Br)=C/c2ccccc2)n[nH]1`, the inhibition was -26.4%.

Regarding `O=C(Nc1ccccc1F)c1ccc(Cn2cc(Br)cn2)cc1`, the inhibition is -14.8%.

For the compound `COc1ccc(NC(=O)CN2C(=O)COc3ccc(S(=O)(=O)N4CCOCC4)cc32)c(OC)c1`, the inhibition is -13.3%.

Take `Cc1ccccc1OCC(=O)Nc1nnc(S(=O)(=O)N2CCCC2)s1`: the inhibition was -35.4%.

For `CCC(C)(C)NC(=O)C(c1cccc(OC)c1OC)N(CC(C)C)C(=O)CCC(=O)Nc1cc(C)on1` (centres undefined), the inhibition was -44.5%.

With `CCOC(=O)c1c(NC(=S)NC)sc2c1CCCC2`, the inhibition is -4.6%.

As for `CC(C)C[C@H](NC(=O)C1CCC(CNC(=O)[C@@H]2CCCN2C(=O)OC(C)(C)C)CC1)C(=O)O` (some centres undefined), the inhibition is -30.2%.

Turning to `CCOC(OCC)c1ccc(/C=C\c2nccc(N)n2)cc1`, the inhibition was -11.1%.

With `COc1ccc(-c2noc(C(C)NS(=O)(=O)c3ccc(NC(C)=O)cc3)n2)cc1` (centres undefined), the inhibition was -8%.

With `Cn1c(=N)n(CC(O)c2ccccc2)c2ccccc21` (centres undefined), the inhibition is 2.17%.

As to `COc1ccc(/C=C2\SC(=O)N(CCC(=O)NC3CCS(=O)(=O)C3)C2=O)cc1` (centres undefined), the inhibition was -25.1%.

Consider `NC(=O)C1CCN(Cc2nc3c(Br)cc(Br)cc3c(=O)[nH]2)CC1`, for which the inhibition was -3.04%.

On to `Cc1ccc(Nc2c3c(nc4ccccc24)CCC3)cc1`, for which the inhibition is 6.54%.

Regarding `Cc1cc(=O)oc2c3c(cc(OCC(=O)NCCC(=O)N[C@@H](C)C(=O)O)c12)OC(C)(C)CC3`, the inhibition is -35.5%.

On to `CCOc1ccc(NC(=O)c2ccc(NC(=O)C3CCCO3)cc2)cc1` (centres undefined), for which the inhibition is -28.7%.

Take `CCN(CC)c1ccc(NC(=O)CN2CCN(c3ccccn3)CC2)cc1`: the inhibition is -17.6%.

Take `O=C1NC(c2ccc(-c3ccccc3[N+](=O)[O-])o2)C(C(=O)c2ccc(Cl)cc2)C(O)(C(F)(F)F)N1` (centres undefined): the inhibition is -16.8%.

With `CN1CCN(NC(=O)Nc2ccc(Br)cc2)CC1`, the inhibition is -5.13%.

Turning to `COC(=O)c1c(NC(=O)C(=O)N2CCCCC2)sc2c1CC(C)(C)OC2`, the inhibition is -42.8%.

With `Cc1cc(O)c(C(=O)/C=C/c2c(F)c(F)c(F)c(F)c2F)c(=O)o1`, the inhibition is -15.9%.

As to `CN1CCN(CCCNC(=O)c2ccc(/C=C3\Oc4ccccc4N(Cc4ccc(Cl)cc4)C3=O)cc2)CC1`, the inhibition is 40.6% (active).

As for `Cn1c(=O)n(C)c2cc(S(=O)(=O)Nc3ccc(F)cc3)ccc21`, the inhibition is -0.97%.

Take `CN(CC(=O)Nc1c(Cl)cccc1Cl)C(=O)CNC(=O)C1CCCCC1`: the inhibition was -9.61%.

Take `COc1ccc(CC(=O)NC2CCSc3ccccc32)cc1OC` (centres undefined): the inhibition was -19.9%.

Turning to `CCc1c(C)c2ccc(OC3CCCCC3=O)cc2oc1=O` (centres undefined), the inhibition was -19.1%.

On to `CC(C)c1nc2cc(C(=O)NC(C)c3cnn(C)c3)ccc2o1` (centres undefined), for which the inhibition is -13.1%.

Take `O=C(CNC(=O)[C@@H]1Cc2ccccc2CN1)NC1CCCCC1`: the inhibition was 0.62%.

Regarding `O=C(NC1CCCCC1)C1CCC(CNS(=O)(=O)c2ccccc2)CC1` (centres undefined), the inhibition was -36.5%.

Consider `O=C(/C=C/c1ccco1)NC(=S)Nc1ccccc1Br`, for which the inhibition is -8.41%.

`C#CCOCCOCCOCCNc1nc(N2CCN(C(=O)[C@H](C(C)C)n3cc(CCO)nn3)CC2)nc(N2CCN(C(=O)[C@H](C(C)C)n3cc(CCO)nn3)CC2)n1`: the inhibition was -49.9%.

For the compound `O=C(NCCN1CCOCC1)c1ccc2c(c1)ncn2C1CCCC1`, the inhibition was -5.28%.

As to `CCCc1cc(=O)oc2c(C)c(OCC(=O)Nc3ccccn3)ccc12`, the inhibition was -23.4%.

In the case of `CCOC(=O)C(NS(=O)(=O)c1ccc(C)cc1)(C(F)(F)F)P(=O)(OCC(C)C)OCC(C)C` (centres undefined), the inhibition was -11.5%.

`CCn1c(=O)c(C(=O)NCc2ccc3c(c2)OCO3)c(O)c2ccccc21`: the inhibition was -4.83%.

For the compound `COc1cccc(CNc2nc(C(F)(F)F)nc3ccccc23)c1`, the inhibition is -5.57%.

With `CCCNC(=O)N1CCC(c2ccc3c(c2)OCO3)CC1`, the inhibition was -7.97%.

On to `COCCNC(=O)c1ccc(S(=O)(=O)c2ccc(Cl)cc2)c(NC(C)=O)c1`, for which the inhibition was 0.74%.

As to `S=C(Nc1ccc(Cl)cc1Cl)N1CCCC1`, the inhibition was 0.9%.

As for `CCC1CCCCN1CCCNC(=O)C1CCC(Cn2c(=O)[nH]c3ccccc3c2=O)CC1` (centres undefined), the inhibition is 2.92%.

As to `O=C1c2ccccc2C(=O)c2c1cccc2N1CCN(CCO)CC1`, the inhibition is 53.2% (active).

As for `O=C(CCN1C(=O)[C@H]2CC=CC[C@H]2C1=O)NCc1nc(-c2ccccc2)no1`, the inhibition was -33.7%.

Regarding `CC(CN1CCCCC1)c1ccccc1` (centres undefined), the inhibition is 4.77%.

As for `CCOc1ccc(C(O)Cn2c(=N)n(CCN3CCCCC3)c3ccccc32)cc1` (centres undefined), the inhibition is 40.9% (active).

Consider `Cc1ccc(C(=O)N/C(=C\c2cn(S(=O)(=O)N(C)C)c3ccccc23)C(=O)N2CCCC2)cc1`, for which the inhibition was -52.8%.

Turning to `NS(=O)(=O)c1ccc2nc(NC(=O)CS(=O)(=O)c3ccc(F)cc3)sc2c1`, the inhibition was -3.98%.

Take `CC(C)C[C@@H](COc1ccccc1)N1CCN(CC(C)C)CCC1=O`: the inhibition was -13.2%.

For the compound `Cn1ccc(=Nc2ccc(NC(=O)c3ccc(N=c4ccn(C)c5ccc([N+](=O)[O-])cc45)cc3)cc2)cc1`, the inhibition is 99% (active).
